Experiment [1] in a line: Primary qHTS for inhibitors of SARS-S pseudo-typed particle cell entry (AID 1479145; also: nearly all actives have a fitted effect of over 45% in size; as to activity change, negative = inhibition: series mostly up to about 57 µM). (In general: qHTS replaces the single test concentration by a dilution series.)
The nature of experiment [2]: Primary qHTS for Huh7 cytotoxicity: counterscreen for inhibitors of MERS-S pseudotyped particle cell entry (AID 1479147).
The nature of experiment [3]: Primary qHTS for inhibitors of MERS-S pseudo-typed particle cell entry (AID 1479149). Also: nearly all actives have a fitted effect of over 60% in size. As to activity change, negative = inhibition: series mostly up to about 57 µM.
A short description of experiment [4]: Primary qHTS for Vero E6 cytotoxicity: counterscreen for inhibitors of SARS-S pseudo-typed particle cell entry (AID 1479150).

Results filed as inconclusive are left out. A number with no mark means an inactive call. Active and inactive are the calls of the source. Calls follow the shape of the full dose curve.
% is scaled to controls: 0 for no effect and ±100 for the full control effect; potency is read from the fitted curve at half-maximal effect.

Take `NCCNC(=O)c1ccc(Cl)cn1`: the Potency result in experiment [1], in experiment [2], in experiment [3] and in experiment [4] was “inactive” each time.
As to `CC(=O)Oc1ccc(C(c2ccc(OC(C)=O)cc2)c2ccccn2)cc1`, in experiment [1], the Potency was 1.41 µM (active). In addition, the Potency result in experiment [2] and in experiment [3] was “inactive” in each case.
As for `C[C@H](N)[C@H](O)c1cccc(O)c1`, the Potency entry in experiment [1], in experiment [2], in experiment [3] and in experiment [4] was “inactive” each time.
In the case of `Nc1ccc2cc3ccc(N)cc3nc2c1`, the Potency in experiment [1] was 14.1 µM (active).
As to `CNC(=O)c1cnn(-c2nc(N)c3ncn([C@@H]4O[C@H](CO)[C@@H](O)[C@H]4O)c3n2)c1`, the Potency entry in experiment [1], in experiment [2], in experiment [3] and in experiment [4] was “inactive” in each case.
Take `FC(F)(F)C(Cl)Br` (stereo unspecified): the Potency entry in experiment [1], in experiment [2], in experiment [3] and in experiment [4] was “inactive” throughout.
For `CC(C)NCC(O)COc1ccc(COCCOC(C)C)cc1` (stereo unspecified), the Potency result in experiment [1], in experiment [2], in experiment [3] and in experiment [4] was “inactive” in each case.
On to `O=C1C(c2[nH]c3ccccc3c2O)=Nc2ccccc21`, for which the Potency entry in experiment [1], in experiment [2], in experiment [3] and in experiment [4] was “inactive” each time.
As for `Cc1cccc(CN2CCN(C(c3ccccc3)c3ccc(Cl)cc3)CC2)c1` (stereo unspecified), the Potency result in experiment [1], in experiment [2], in experiment [3] and in experiment [4] was “inactive” in each case.
`CC1(C)O[C@@H]2C[C@H]3[C@@H]4C[C@H](F)C5=CC(=O)C=C[C@]5(C)[C@H]4[C@@H](O)C[C@]3(C)[C@]2(C(=O)CO)O1`: the Potency entry in experiment [1], in experiment [2], in experiment [3] and in experiment [4] was “inactive” throughout.
Regarding `C[C@@H]1C[C@H]2[C@@H]3CCC4=CC(=O)C=C[C@]4(C)[C@@]3(F)[C@@H](O)C[C@]2(C)[C@H]1C(=O)CO`, the Potency result in experiment [1], in experiment [2], in experiment [3] and in experiment [4] was “inactive” in each case.
Consider `CCC(=O)c1ccc(O)cc1`, for which the Potency entry in experiment [1], in experiment [2], in experiment [3] and in experiment [4] was “inactive” throughout.
On to `c1ccc(CN(CC2=NCCN2)c2ccccc2)cc1`, for which the Potency entry in experiment [1], in experiment [2], in experiment [3] and in experiment [4] was “inactive” in each case.
As for `CCOCC(O)COc1ccc(NC(=O)CC[S+](C)C)cc1` (stereo unspecified), the Potency result in experiment [1], in experiment [2], in experiment [3] and in experiment [4] was “inactive” each time.
As to `OC(CCN1CCCCC1)(c1ccccc1)C1CC2C=CC1C2` (stereo unspecified), the Potency result in experiment [1], in experiment [2], in experiment [3] and in experiment [4] was “inactive” throughout.
Turning to `CC(COc1ccccc1)NC(C)C(O)c1ccc(O)cc1` (stereo unspecified), the Potency entry in experiment [1], in experiment [2], in experiment [3] and in experiment [4] was “inactive” each time.
In the case of `CC(=O)OC[C@H]1O[C@@](COC(C)=O)(O[C@H]2O[C@H](COC(C)=O)[C@@H](OC(C)=O)[C@H](OC(C)=O)[C@H]2OC(C)=O)[C@@H](OC(C)=O)[C@@H]1OC(C)=O`, the Potency entry in experiment [1], in experiment [2], in experiment [3] and in experiment [4] was “inactive” each time.
For `NCCc1ccc(O)c(O)c1`, the Potency entry in experiment [1], in experiment [2], in experiment [3] and in experiment [4] was “inactive” throughout.
Turning to `CN(C)C(=O)Oc1cccc([N+](C)(C)C)c1`, the Potency result in experiment [1], in experiment [2], in experiment [3] and in experiment [4] was “inactive” each time.
With `CCc1cccc2c3c([nH]c12)C(CC)(CC(=O)O)OCC3` (stereo unspecified), the Potency result in experiment [1], in experiment [2], in experiment [3] and in experiment [4] was “inactive” in each case.
On to `CC(=O)OCC1=C(C(=O)O)N2C(=O)[C@@H](NC(=O)CSc3ccncc3)[C@H]2SC1`, for which the Potency entry in experiment [1], in experiment [2], in experiment [3] and in experiment [4] was “inactive” throughout.
In the case of `CC(C)Cc1ccc(C(C)C(=O)OCc2ccccn2)cc1` (stereo unspecified), the Potency result in experiment [1], in experiment [2], in experiment [3] and in experiment [4] was “inactive” in each case.
For `C/C=C/c1ccc(OC)cc1`, the Potency result in experiment [1], in experiment [2], in experiment [3] and in experiment [4] was “inactive” each time.
With `OC[C@@H](O)[C@H](O)[C@H](O)[C@@H](O)CO`, the Potency entry in experiment [1], in experiment [2], in experiment [3] and in experiment [4] was “inactive” throughout.
Regarding `Oc1cc(O)c2c(c1)O[C@H](c1ccc(O)c(O)c1)[C@H](O)C2`, the Potency entry in experiment [1], in experiment [2], in experiment [3] and in experiment [4] was “inactive” each time.
For the compound `CCOC(=O)[C@H](CCc1ccccc1)N[C@H]1CS[C@H](c2cccs2)CN(CC(=O)O)C1=O`, the Potency result in experiment [1], in experiment [2], in experiment [3] and in experiment [4] was “inactive” in each case.
Take `Oc1c(Cl)cc(Cl)c(Cl)c1Cc1c(O)c(Cl)cc(Cl)c1Cl`: the Potency was 2.82 µM (active) in experiment [1], 3.55 µM (active) in experiment [3] and 5.62 µM (active) in experiment [4]. The Potency entry in experiment [2] is “inactive”.
The corresponding values for `N[C@H](Cc1c[nH]c2ccccc12)C(=O)O` are “inactive”, “inactive”, “inactive” and “inactive”.
The corresponding values for `O=C(O)/C=C/c1ccc(Cn2ccnc2)cc1` are “inactive”, “inactive”, “inactive” and “inactive”.
The corresponding values for `NC(CSCC(=O)O)C(=O)O` (stereo unspecified) are “inactive”, “inactive”, “inactive” and “inactive”.
`CC(=O)OCC(=O)[C@@]1(O)CC[C@H]2[C@@H]3CCC4=CC(=O)C=C[C@]4(C)[C@H]3[C@@H](O)C[C@@]21C`: the Potency result in experiment [1], in experiment [2], in experiment [3] and in experiment [4] was “inactive” throughout.
With `NC(N)=NCCC[C@H](N)C(=O)O`, the activity change, negative = inhibition in experiment [1] was -24.6% [at 5.34 µM]. The outcome in experiment [2] and in experiment [3] was “inactive [at 5.34 µM]” in each case. In addition, in experiment [4], the activity change, negative = cytotoxicity was 0.575% [at 5.34 µM].
`O=[N+]([O-])c1nccn1CO[C@@H](CO)[C@H](O)CO`: the Potency entry in experiment [1], in experiment [2], in experiment [3] and in experiment [4] was “inactive” each time.
Take `CC(=O)OCC(=O)[C@@]12N=C(C)O[C@@H]1C[C@H]1[C@@H]3CCC4=CC(=O)C=C[C@]4(C)[C@H]3[C@@H](O)C[C@@]12C`: the Potency result in experiment [1], in experiment [2], in experiment [3] and in experiment [4] was “inactive” in each case.
Turning to `CN(C)C(=S)SC(=S)N(C)C`, the Potency was 1.41 µM (active) in experiment [1], 3.16 µM (active) in experiment [2], 1 µM (active) in experiment [3] and 2.82 µM (active) in experiment [4].

The values above are taken from PubChem BioAssay (NCATS).
